Calls of active or inactive are those of the source.
What was measured:
[1] = test system: Plasmodium falciparum Sir2 (PF13_0152, Sir2A); test: Plasmodium falciparum Sir2A binding compounds – biochemical, small-molecule microarray, 635 nm fluorescence, primary screen (AID 1098); conditions: fluorescence 635 nm, higher = more signal;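 further: score merges spot fluorescence intensity with its signal-to-noise ratio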
[2] = probe aDKK1 binding to arrayed compounds – biochemical, biotinylated probe, 635/667 nm fluorescence, primary screen (AID 1099); conditions: small-molecule microarray, higher = more signal;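 further: score merges 667nm spot fluorescence with signal to noise across triplicate slides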
[3] = probe aCHRDL2 binding to arrayed compounds – biochemical, biotinylated probe, 635/667 nm fluorescence, primary screen (AID 1100); conditions: small-molecule microarray, higher = more signal
[4] = change in splice reporter luminescence, either direction, cell-based, HEK293, spliceosome inhibition project, primary screen (AID 1101); conditions: HEK293 splicing luciferase reporter, 24 h, higher = more signal, called active from +8 up or from −8 down;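 further: HEK293 cells carrying a splicing-competent luciferase reporter gene; test concentration not given here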
[5] = target: Fibroblast growth factor 10 (Homo sapiens) (UniProt O15520); test: compounds binding fibroblast growth factor 10 – biochemical, small-molecule microarray, 635 nm fluorescence, primary screen (AID 1102); conditions: FGF10 binding, fluorescence 635 nm, higher = more signal
[6] = test system: glycogen synthase kinase-3 (GSK3A per assay name; protocol says GSK3B); test: compounds binding glycogen synthase kinase-3 – biochemical, small-molecule microarray, 635 nm fluorescence, GSK3A, primary screen (AID 1103); conditions: fluorescence 635 nm, higher = more signal; further: the record names both GSK3A and GSK3B
[7] = target: Epidermal growth factor receptor (Homo sapiens) (UniProt P00533); test: compounds binding epidermal growth factor receptor – biochemical, small-molecule microarray, 635 nm fluorescence, primary screen (AID 1104); conditions: EGFR binding, higher = more signal;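 further: score merges 667 nm emission intensity with spot signal to noise over triplicate slides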
[8] = target: Follistatin-related protein 3 (Homo sapiens) (UniProt O95633); test: compounds binding follistatin-related protein 3 – biochemical, small-molecule microarray, 635 nm fluorescence, primary screen (AID 1105); conditions: FSTL3 binding, higher = more signal;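 further: score merges emission near 667 nm and signal to noise per printed spot across three slides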
[9] = target: Dickkopf-related protein 1 (Homo sapiens) (UniProt O94907); test: small molecules binding DKK1 protein – biochemical, small-molecule microarray, 635 nm fluorescence scan, primary screen (AID 1106); conditions: higher = more signal;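 further: score merges emission near 667 nm with signal to noise over three replicate slides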
[10] = test system: Inhibin beta A chain (activin A); test: small molecules binding activin A – biochemical, small-molecule microarray, 635 nm fluorescence scan, primary screen (AID 1107); conditions: INHBA, higher = more signal;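 further: mouse activin A protein probed at 4.33 µg/mL on printed slides; score merges bound-protein fluorescence near 667 nm with spot signal-to-noise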
[11] = test system: Human papillomavirus type 1a protein E7 (residues 44-93); test: small molecules binding HPV E7 44-93 – biochemical, small-molecule microarray, residues 44-93, 635 nm fluorescence, primary screen (AID 1108); conditions: fluorescence 635 nm, higher = more signal;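 further: E7 fragment applied at 1 µg/mL in TBST for 1 h at 4 C; score combines spot fluorescence with its signal to noise ratio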
[12] = hepatitis C replication reporter changes, two-sided – Huh7 cells, luciferase reporter, HCV replication inhibitor project, primary screen (AID 1109); conditions: Huh7 HCV replicon luciferase reporter, 48 h; higher = more signal;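 further: huh7 hepatoma cells harbouring a luciferase neomycin HCV replicon reporter; luciferase luminescence as measure of HCV replicon replication; test concentration not given here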
[13] = target: Left-right determination factor 2 (Homo sapiens) (UniProt O00292); test: small molecules binding LEFTY2 protein – biochemical, small-molecule microarray, 635 nm fluorescence scan, primary screen (AID 1110); conditions: higher = more signal
[14] = target: Calmodulin-1 (Homo sapiens) (UniProt P0DP23); test: small molecules binding calmodulin-1 with EGTA – biochemical, small-molecule microarray, Cy5-labelled CALM1, profiling panel (AID 1111); conditions: Cy5-CALM1 binding fluorescence, higher = more signal;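 further: labelled calmodulin applied in Tris saline Tween buffer holding calcium plus EGTA and DTT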
[15] = target: Calmodulin-1 (Homo sapiens) (UniProt P0DP23); test: small molecules binding Ca-loaded calmodulin-1 – biochemical, small-molecule microarray, Cy5-labelled CALM1, plus calcium, artefact control for SMM control-protein annotation, profiling panel (AID 1112); conditions: Cy5-CALM1 binding fluorescence, higher = more signal;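 further: score merges spot fluorescence with signal to noise from triplicate slides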
[16] = probe aWnt5a binding to arrayed compounds – biochemical, biotinylated probe, 635/667 nm fluorescence, primary screen (AID 1113); conditions: small-molecule microarray, higher = more signal;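 further: score merges 667 nm fluorescence intensity with signal-to-noise per printed feature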
[17] = probe aShh binding to arrayed compounds – biochemical, biotinylated probe, 635/667 nm fluorescence, primary screen (AID 1114); conditions: small-molecule microarray, higher = more signal;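 further: probe is biotin-labelled aShh protein from a stem cell growth factor screen; measures binding of labelled protein to compounds printed on the slide; score merges feature fluorescence at 667 nm with signal-to-noise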
[18] = probe aNog binding to arrayed compounds – biochemical, biotinylated probe, 635/667 nm fluorescence, primary screen (AID 1115); conditions: small-molecule microarray, higher = more signal;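 further: probe is biotinylated aNog protein used at 0.15 µg/mL for 1 h at 4 C; z-score combines 667 nm fluorescence of each spot with its signal to noise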
[19] = target: Torsin-1A-interacting protein 1 (Homo sapiens) (UniProt Q5JTV8); test: compound microarray binding of lysate hLAP1 – cell lysate, small-molecule microarray, COS7 lysate, 635/667 nm fluorescence, primary screen (AID 1116); conditions: 635 nm fluorescence, higher = more signal
[20] = target: Alpha-bungarotoxin (Bungarus multicinctus) (UniProt P60615); test: compounds binding labelled alpha-BTX control protein – biochemical, small-molecule microarray, Alexa647 label, 635/667 nm fluorescence, artefact control for SMM control protein annotation, profiling panel (AID 1117); conditions: alpha-BTX-A647 binding fluorescence, higher = more signal
Sequence of Alpha-bungarotoxin (Bungarus multicinctus) (P60615 whole entry, looked up): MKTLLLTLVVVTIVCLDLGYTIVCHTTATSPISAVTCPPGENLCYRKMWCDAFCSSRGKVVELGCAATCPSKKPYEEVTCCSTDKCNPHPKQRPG

Sequence of Epidermal growth factor receptor (Homo sapiens) (P00533 whole entry, looked up): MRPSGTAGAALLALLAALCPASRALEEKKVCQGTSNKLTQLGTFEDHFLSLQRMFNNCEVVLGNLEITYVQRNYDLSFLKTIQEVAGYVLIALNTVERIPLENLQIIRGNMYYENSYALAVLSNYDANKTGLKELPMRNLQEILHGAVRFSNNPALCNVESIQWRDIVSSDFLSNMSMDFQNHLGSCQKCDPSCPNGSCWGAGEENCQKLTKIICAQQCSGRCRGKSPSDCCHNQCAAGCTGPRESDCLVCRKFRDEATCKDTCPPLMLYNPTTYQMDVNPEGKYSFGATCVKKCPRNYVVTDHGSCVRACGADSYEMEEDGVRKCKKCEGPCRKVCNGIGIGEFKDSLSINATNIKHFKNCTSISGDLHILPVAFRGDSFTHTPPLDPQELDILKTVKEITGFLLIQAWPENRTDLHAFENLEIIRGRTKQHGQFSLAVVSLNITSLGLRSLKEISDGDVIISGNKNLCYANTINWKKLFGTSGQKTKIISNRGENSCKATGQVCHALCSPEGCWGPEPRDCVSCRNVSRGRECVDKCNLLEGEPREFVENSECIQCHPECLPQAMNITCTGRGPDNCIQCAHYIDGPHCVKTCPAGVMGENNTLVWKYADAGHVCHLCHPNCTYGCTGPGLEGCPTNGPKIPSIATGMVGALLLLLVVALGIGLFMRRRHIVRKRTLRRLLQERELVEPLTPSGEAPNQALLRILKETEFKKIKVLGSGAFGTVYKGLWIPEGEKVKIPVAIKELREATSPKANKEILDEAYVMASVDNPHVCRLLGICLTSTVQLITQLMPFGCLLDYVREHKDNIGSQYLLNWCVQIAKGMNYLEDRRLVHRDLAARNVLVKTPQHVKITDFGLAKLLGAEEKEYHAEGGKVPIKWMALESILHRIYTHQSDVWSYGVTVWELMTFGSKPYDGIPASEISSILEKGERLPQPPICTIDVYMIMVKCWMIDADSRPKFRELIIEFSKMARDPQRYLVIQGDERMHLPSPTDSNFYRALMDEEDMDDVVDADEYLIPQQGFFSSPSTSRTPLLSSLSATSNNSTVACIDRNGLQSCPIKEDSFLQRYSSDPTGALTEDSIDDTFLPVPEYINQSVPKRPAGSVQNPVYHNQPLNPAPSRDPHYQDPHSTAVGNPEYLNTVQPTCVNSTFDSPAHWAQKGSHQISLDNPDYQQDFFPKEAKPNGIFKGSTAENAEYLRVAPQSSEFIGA
Sequence of Fibroblast growth factor 10 (Homo sapiens) (O15520 whole entry, looked up): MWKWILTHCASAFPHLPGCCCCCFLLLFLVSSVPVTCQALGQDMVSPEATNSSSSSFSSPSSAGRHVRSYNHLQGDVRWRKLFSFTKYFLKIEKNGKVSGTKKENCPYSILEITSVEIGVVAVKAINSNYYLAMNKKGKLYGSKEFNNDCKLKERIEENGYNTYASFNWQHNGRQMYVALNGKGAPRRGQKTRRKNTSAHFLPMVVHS
Sequence of Follistatin-related protein 3 (Homo sapiens) (O95633 whole entry, looked up): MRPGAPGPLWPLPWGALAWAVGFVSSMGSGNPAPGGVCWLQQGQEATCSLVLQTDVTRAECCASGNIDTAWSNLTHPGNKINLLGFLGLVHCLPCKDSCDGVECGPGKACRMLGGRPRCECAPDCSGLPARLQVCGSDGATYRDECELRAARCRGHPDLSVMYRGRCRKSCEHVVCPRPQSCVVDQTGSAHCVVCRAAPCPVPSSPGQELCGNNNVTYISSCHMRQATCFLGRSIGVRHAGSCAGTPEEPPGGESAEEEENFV
Sequence of Dickkopf-related protein 1 (Homo sapiens) (O94907 whole entry, looked up): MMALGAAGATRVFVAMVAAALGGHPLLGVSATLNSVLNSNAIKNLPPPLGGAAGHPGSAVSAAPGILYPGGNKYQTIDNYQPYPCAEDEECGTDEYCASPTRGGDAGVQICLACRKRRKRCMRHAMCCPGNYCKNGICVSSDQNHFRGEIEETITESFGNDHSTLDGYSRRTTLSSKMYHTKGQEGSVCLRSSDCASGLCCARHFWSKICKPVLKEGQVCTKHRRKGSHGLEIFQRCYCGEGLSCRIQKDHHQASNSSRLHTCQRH
Sequence of Torsin-1A-interacting protein 1 (Homo sapiens) (Q5JTV8 whole entry, looked up): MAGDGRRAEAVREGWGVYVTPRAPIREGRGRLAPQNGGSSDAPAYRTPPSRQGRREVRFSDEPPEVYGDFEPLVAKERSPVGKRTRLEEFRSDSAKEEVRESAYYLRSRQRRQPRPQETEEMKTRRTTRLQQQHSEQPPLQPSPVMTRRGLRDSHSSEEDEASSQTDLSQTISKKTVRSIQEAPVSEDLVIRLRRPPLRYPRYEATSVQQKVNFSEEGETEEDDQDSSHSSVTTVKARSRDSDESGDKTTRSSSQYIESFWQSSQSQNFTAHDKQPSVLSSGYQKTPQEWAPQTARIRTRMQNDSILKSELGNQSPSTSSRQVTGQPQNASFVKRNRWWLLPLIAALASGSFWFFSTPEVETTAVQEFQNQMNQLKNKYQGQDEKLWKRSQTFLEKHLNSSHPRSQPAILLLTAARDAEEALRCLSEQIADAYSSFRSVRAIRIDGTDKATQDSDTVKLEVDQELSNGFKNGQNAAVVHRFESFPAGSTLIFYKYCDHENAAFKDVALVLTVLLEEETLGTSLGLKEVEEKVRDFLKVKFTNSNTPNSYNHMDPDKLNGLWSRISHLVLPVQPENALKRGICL
Sequence of Left-right determination factor 2 (Homo sapiens) (O00292 whole entry, looked up): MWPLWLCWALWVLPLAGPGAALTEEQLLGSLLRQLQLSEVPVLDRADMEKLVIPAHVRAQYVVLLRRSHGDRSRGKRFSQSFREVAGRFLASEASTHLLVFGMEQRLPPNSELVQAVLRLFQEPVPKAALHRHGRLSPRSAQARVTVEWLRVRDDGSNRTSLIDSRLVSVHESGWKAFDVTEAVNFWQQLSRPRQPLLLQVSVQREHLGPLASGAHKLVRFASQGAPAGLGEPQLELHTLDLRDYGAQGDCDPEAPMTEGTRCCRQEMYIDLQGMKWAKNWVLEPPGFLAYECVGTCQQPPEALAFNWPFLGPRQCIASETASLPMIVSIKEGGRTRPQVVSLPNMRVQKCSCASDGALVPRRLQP

Structure (SMILES)	composite z-score [1]	composite z-score [2]	composite z-score [3]	z-score [4]	composite z-score [5]	composite z-score [6]	composite z-score [7]	composite z-score [8]	composite z-score [9]	composite z-score [10]	composite z-score [11]	z-score [12]	composite z-score [13]	composite z-score [14]	composite z-score [15]	composite z-score [16]	composite z-score [17]	composite z-score [18]	composite z-score [19]	composite z-score [20]
COC(=O)C1=C(C)N(Cc2ccccc2)[C@]23O[C@](C(=O)OC)(C(=O)N2[C@@H]1c1ccccc1)C(C(=O)OC)=C3C(=O)OC	1.16	-0.389	-0.562	-2.35 (inactive)	1.24	1.06	0.7	0.84	0.757	0.226	1.3	-2.76	0.88	-0.328	-1.19	-0.0346	-0.138	0.229	0.569	-0.129
C[C@@H]1CC[C@H]2C(=O)O[C@@H](Cc3ccccc3)CN2[C@H]1c1ccc(Br)cc1	0.666	0.14	-0.246	-0.387 (inactive)	0.383	0.177	0.389	0.416	0.783	0.619	0.712	0.166	0.276	0.134	0.216	-0.118	-0.221	-0.158	0.579	0.198
C[C@H]1COC(=O)[C@@H]2CCCN2C(=O)[C@@H](C)COC(=O)[C@H](Cc2ccccc2)NC1=O	0.878	-0.275	-0.647	0.282 (inactive)	0.338	0.727	0.911	0.511	0.374	-0.372	0.851	-1.34	0.474	-0.099	-0.447	-0.124	-0.206	-0.3	0.308	0.158
CO[C@H]1COC(=O)[C@@H](Cc2ccccc2)NC(=O)[C@@H](C)COC(=O)CCC[C@@H]1C	-0.0517	-0.242	-0.539	-0.498 (inactive)	0.517	-0.431	0.304	0.379	0.601	0.296	-0.573	-2.38	0.455	-0.273	-0.679	-0.0478	0.0278	-0.412	0.29	0.273
CCOC(=O)[C@H](CC(C)C)NC(=O)CCC1CC(OC(=O)NCc2cccc3ccccc23)CC2(CCCC(COC(=O)NCCOC)O2)O1 (stereo not given in full)	0.546	-0.164	-0.401	-1.8 (inactive)	0.799	1.3	0.412	1.17	0.358	-0.0748	1.34	0.339	0.629	-0.24	-0.418	-0.116	-0.128	-0.0653	0.481	0.0702
O=C1C=C[C@@H](O)[C@@H]2[C@@H]3C(=O)N(c4ccc(F)cc4F)C(=O)[C@@H]3CC[C@@H]12	0.519	-0.241	-0.43	-1.21 (inactive)	0.925	0.39	0.462	0.39	0.664	-1.12	0.229	-0.578	0.237	0.269	-0.282	-0.0405	-0.153	-0.252	0.804	0.0764
CO[C@@H]1COC(=O)[C@H](CCSC)NC(=O)CC=C[C@@H](C)COC(=O)[C@H](C)NC(=O)CC=C[C@H]1C	0.931	-0.34	-0.833	0.0885 (inactive)	0.816	0.856	0.953	1.1	1.19	-0.0263	0.677	-0.62	1.19	-0.886	-1.04	-0.0179	-0.221	-0.0604	-0.185	-0.155
CCOC(=O)NN=C1C[C@@H](O)[C@@H](O)[C@@H]2[C@@H]3C(=O)N(c4cccc(Oc5ccccc5)c4)C(=O)[C@@H]3CC[C@@H]12	0.933	-0.27	-0.187	0.0999 (inactive)	1.13	-0.652	0.164	-0.329	-0.313	-0.237	-0.269	-0.912	0.144	-0.0069	-0.434	-0.0165	-0.32	-0.444	-0.127	1.32
CCN1C(=O)[C@H]2[C@H]3[C@H](O)[C@H](O)CC(=O)[C@H]3CC[C@H]2C1=O	0.519	-0.106	-0.721	0.691 (inactive)	0.406	0.713	0.371	0.396	0.776	-0.249	0.566	-0.693	0.872	-0.123	-0.448	-0.0472	0.0278	-0.158	0.161	0.113
CC(CCN1CCCCc2nc(C)c(C)cc21)=NOC[C@@H](C)[C@H](OCc1ccccc1)C(C)C	-0.399	-0.624	-0.579	-1.22 (inactive)	-1.78	-1.03	-1.77	-2.25	-0.991	0.736	-0.824	-0.876	-1.47	-1.74	-1.8	-0.335	-0.428	-0.803	-1.07	-2.21
CON=C[C@@H](NS(=O)(=O)c1ccc(C)cc1)[C@H](C)C=CCC(=O)OC	0.571	-0.26	-0.447	-0.114 (inactive)	0.0529	-0.435	0.314	0.224	0.611	1.33	-0.933	0.604	0.532	-0.654	-1.31	-0.128	0.0756	-0.425	0.22	-0.0634
